From ChEMBL document CHEMBL3988442, “University of Dundee, Small-Polar-MMV Screening Library” (2021)
For some assays here: Entries with a potency or affinity are not part of this list.

Assays:
Design in all cases: scale not given: direction of the effect not stated beside the values
[1] = target: Protein translocase subunit SecA (Escherichia coli (strain K12)) (UniProt P10408); test: Assay to Identify E. coli SecA ATPase Inhibitors; assay type: functional; settings: 30 µM
[2] = target: T1, Ubiquitin-activating enzyme e1, putative (Leishmania donovani (strain BPK282A1)) (UniProt E9BSI1); test: Leishmania donovani Ubiquitin Activating Enzyme (LdE1); assay type: functional; settings: 30 µM
T1 sequence (whole entry): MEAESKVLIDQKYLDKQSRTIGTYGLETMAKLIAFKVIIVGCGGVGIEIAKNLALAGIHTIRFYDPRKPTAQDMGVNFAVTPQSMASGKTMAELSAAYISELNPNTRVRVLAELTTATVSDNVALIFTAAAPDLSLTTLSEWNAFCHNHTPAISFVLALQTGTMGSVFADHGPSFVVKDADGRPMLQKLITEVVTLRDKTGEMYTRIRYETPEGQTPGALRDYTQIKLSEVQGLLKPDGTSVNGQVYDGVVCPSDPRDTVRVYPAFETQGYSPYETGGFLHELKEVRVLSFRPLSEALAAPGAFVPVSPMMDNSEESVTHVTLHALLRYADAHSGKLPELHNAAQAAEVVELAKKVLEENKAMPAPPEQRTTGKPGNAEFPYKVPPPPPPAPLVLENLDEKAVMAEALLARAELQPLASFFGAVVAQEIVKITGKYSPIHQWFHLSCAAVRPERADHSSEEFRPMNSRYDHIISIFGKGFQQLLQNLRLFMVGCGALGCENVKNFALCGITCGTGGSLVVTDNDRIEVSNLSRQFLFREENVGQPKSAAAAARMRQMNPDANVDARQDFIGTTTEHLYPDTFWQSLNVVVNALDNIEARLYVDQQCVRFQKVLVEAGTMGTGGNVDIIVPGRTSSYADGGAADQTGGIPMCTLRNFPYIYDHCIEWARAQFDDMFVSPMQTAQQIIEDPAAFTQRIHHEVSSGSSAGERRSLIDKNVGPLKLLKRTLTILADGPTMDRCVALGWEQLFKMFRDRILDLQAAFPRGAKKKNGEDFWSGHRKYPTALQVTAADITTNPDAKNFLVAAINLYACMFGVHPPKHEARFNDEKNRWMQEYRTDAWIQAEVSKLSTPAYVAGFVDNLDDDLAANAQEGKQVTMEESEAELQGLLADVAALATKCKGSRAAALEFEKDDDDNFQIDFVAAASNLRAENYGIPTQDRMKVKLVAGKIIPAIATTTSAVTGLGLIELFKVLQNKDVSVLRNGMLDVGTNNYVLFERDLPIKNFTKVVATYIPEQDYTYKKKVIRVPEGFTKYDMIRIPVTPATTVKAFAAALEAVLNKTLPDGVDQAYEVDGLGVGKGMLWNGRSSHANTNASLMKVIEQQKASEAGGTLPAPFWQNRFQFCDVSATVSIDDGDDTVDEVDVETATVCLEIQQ

[3] = target: T2, Aspartate--tRNA(Asp/Asn) ligase (Mycobacterium tuberculosis (strain ATCC 25618 / H37Rv)) (UniProt P9WFW3); test: Assay for Asp RNA synthetase-1 from Mycobacterium tuberculosis; assay type: functional; settings: 30 µM; note: in the data most compounds retested in dose-response had high values
T2 sequence (whole entry): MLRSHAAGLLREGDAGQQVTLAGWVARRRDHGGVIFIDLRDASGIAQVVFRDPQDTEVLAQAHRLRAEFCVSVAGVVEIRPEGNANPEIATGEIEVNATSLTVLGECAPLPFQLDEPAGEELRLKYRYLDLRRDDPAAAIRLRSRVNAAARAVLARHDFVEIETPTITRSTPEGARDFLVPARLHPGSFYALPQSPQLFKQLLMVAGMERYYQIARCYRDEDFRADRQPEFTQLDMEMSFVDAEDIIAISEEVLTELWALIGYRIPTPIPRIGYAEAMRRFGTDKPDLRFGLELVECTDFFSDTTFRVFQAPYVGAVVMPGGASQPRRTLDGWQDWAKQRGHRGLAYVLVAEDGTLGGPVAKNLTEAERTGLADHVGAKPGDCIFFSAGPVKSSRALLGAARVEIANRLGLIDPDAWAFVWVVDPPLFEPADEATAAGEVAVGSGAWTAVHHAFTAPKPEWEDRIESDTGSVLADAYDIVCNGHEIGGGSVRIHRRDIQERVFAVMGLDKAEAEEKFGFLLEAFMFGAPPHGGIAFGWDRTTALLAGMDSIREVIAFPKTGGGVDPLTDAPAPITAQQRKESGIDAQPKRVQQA

[4] = target: AMP-activated protein kinase, AMPK (Homo sapiens) (UniProt P54646+O43741+P54619+Q9UGJ0+Q9Y478+Q13131+Q9UGI9); test: AMP-dependent Kinase enzyme assay. An in vitro enzyme assay that detects ADP turnover that is directly proportional to AMPK activity. This uses naive AMPK that is activated during the assay with MK-8722; assay type: functional; settings: 30 µM
[5] = target: Sialic acid-binding Ig-like lectin 9 (Homo sapiens) (UniProt Q9Y336); test: Hs-Siglec9 ALPHAscreen SOP 20170721; settings: 10 µM
Trypanosoma cruzi = test: Trypanosoma cruzi phosphomannomutase and mannose-1-phosphate guanylyltransferase assay; assay type: functional; settings: 10 µM
[6] = target: T3, Arginase-2, mitochondrial (Homo sapiens) (UniProt P78540); test: in vitro enzyme assay to detect the production of urea directly proportional to the activity of Arginase II; assay type: functional; settings: 33.3 µM; note: in the data most compounds retested in dose-response had high values
T3 sequence (whole entry): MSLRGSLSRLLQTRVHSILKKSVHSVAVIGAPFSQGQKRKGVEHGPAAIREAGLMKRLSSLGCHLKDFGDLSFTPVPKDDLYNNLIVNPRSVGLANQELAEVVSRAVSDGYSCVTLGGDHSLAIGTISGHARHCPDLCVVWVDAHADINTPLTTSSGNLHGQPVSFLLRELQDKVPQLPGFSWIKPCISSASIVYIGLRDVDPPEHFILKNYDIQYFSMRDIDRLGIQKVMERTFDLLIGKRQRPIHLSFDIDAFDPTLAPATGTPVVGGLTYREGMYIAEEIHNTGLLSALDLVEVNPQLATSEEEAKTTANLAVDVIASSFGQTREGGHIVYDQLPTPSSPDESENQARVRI

[7] = target: T4, Proteasome subunit beta (Trypanosoma cruzi) (UniProt O96673); test: Trypanosoma cruzi proteasome chymotrypsin-like activity (TcProtChymo) assay.; note: in the data most compounds retested in dose-response had high values; assay type: functional; settings: 9.37 µM
T4 sequence (whole entry): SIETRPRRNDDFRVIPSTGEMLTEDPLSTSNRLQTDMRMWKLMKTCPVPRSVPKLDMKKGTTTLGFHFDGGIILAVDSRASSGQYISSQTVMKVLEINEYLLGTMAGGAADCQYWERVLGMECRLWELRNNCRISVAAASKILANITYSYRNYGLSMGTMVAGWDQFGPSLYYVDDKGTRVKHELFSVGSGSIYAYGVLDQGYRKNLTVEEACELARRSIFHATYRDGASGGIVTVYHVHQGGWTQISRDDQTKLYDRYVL

Homo sapiens = species: Homo sapiens; test: To identify inhibition of the IFN signalling (Jak-Stat) pathway via expression of an eGFP reporter gene under the control of an IFN-stimulated response element (ISRE) containing MxA promoter.; assay type: functional; settings: 30 µM
[8] = target: Shiga toxin 2 (Escherichia coli O157:H7) (UniProt P09385+P09386); test: E. coli 0.157:H7 Shiga Toxin SOP - stx2 screening assay; assay type: functional; settings: 30 µM
[9] = target: T5, Tyrosyl-tRNA synthetase, putative (Trypanosoma cruzi (strain CL Brener)) (UniProt Q4DSP6); test: Trypanosoma cruzi tyrosyl tRNA synthetase (TcYRS) _High Tyrosine SOP; assay type: functional; settings: 30 µM; note: in the data most compounds retested in dose-response had high values
T5 sequence (whole entry): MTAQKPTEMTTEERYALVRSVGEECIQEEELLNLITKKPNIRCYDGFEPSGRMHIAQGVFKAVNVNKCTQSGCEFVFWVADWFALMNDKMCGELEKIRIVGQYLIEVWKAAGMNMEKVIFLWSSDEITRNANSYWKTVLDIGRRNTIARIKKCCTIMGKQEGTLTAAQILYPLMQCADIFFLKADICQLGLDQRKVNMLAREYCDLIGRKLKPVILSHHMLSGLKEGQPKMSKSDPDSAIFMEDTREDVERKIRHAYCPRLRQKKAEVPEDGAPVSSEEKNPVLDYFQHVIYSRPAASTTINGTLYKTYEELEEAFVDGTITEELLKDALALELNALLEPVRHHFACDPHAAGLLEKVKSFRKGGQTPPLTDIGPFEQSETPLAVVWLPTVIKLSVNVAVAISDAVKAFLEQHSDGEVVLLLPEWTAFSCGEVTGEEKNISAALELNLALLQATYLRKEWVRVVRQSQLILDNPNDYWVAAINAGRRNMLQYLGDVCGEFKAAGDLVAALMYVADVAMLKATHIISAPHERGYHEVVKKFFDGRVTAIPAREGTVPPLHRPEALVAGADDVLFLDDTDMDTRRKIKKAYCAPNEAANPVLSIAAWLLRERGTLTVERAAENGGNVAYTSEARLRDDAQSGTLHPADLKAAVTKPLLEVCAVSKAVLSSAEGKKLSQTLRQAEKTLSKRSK

[10] = target: T5, Tyrosyl-tRNA synthetase, putative (Trypanosoma cruzi (strain CL Brener)); test: Trypanosoma cruzi tyrosyl tRNA synthetase (TcYRS) SOP; assay type: functional; settings: 30 µM
[11] = target: Chromo domain-containing protein 1 (Saccharomyces cerevisiae (strain ATCC 204508 / S288c) (Baker's yeast)) (UniProt P32657); test: ScCHD-1 Enzyme Inhibition Assay; assay type: functional; settings: 30 µM; note: in the data most compounds retested in dose-response had high values
Sequence of Chromo domain-containing protein 1 (Saccharomyces cerevisiae (strain ATCC 204508 / S288c) (Baker's yeast)) (P32657 whole entry, the tested form may be a part): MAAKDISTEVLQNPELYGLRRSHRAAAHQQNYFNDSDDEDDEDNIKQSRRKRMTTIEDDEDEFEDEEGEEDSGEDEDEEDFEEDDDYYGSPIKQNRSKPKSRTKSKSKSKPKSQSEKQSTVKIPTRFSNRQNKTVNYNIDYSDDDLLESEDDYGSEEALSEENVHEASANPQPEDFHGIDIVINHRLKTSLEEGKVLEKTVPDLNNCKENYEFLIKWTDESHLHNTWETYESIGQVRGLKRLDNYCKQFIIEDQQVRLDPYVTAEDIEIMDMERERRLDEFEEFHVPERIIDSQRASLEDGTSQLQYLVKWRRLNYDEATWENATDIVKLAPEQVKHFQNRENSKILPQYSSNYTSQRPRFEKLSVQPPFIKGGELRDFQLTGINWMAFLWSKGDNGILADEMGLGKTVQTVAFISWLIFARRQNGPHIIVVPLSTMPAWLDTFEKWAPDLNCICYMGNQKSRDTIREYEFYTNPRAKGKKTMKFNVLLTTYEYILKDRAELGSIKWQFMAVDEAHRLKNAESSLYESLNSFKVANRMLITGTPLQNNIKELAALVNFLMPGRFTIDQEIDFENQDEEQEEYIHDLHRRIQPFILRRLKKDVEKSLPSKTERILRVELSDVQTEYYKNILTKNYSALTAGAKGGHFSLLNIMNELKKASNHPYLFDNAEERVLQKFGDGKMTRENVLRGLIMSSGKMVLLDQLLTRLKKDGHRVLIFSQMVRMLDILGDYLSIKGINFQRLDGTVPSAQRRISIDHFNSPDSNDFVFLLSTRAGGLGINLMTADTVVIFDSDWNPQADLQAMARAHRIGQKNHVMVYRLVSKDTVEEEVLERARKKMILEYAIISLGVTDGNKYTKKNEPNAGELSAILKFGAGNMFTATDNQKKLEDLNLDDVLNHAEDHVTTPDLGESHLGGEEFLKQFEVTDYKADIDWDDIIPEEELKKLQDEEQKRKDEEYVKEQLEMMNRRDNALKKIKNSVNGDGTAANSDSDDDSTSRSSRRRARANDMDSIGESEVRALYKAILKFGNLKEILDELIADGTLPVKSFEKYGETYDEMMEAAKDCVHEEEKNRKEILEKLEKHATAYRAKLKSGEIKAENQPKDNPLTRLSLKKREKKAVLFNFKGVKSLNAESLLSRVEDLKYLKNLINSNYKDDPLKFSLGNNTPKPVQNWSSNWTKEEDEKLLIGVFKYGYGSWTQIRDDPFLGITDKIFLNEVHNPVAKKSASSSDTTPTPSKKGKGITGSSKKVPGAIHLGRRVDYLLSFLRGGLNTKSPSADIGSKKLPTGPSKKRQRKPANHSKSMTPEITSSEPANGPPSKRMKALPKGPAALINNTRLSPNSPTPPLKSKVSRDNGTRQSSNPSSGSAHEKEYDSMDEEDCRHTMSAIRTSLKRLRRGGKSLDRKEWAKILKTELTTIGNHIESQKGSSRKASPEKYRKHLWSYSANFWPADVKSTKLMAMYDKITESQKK

Sequence of Protein translocase subunit SecA (Escherichia coli (strain K12)) (P10408 whole entry): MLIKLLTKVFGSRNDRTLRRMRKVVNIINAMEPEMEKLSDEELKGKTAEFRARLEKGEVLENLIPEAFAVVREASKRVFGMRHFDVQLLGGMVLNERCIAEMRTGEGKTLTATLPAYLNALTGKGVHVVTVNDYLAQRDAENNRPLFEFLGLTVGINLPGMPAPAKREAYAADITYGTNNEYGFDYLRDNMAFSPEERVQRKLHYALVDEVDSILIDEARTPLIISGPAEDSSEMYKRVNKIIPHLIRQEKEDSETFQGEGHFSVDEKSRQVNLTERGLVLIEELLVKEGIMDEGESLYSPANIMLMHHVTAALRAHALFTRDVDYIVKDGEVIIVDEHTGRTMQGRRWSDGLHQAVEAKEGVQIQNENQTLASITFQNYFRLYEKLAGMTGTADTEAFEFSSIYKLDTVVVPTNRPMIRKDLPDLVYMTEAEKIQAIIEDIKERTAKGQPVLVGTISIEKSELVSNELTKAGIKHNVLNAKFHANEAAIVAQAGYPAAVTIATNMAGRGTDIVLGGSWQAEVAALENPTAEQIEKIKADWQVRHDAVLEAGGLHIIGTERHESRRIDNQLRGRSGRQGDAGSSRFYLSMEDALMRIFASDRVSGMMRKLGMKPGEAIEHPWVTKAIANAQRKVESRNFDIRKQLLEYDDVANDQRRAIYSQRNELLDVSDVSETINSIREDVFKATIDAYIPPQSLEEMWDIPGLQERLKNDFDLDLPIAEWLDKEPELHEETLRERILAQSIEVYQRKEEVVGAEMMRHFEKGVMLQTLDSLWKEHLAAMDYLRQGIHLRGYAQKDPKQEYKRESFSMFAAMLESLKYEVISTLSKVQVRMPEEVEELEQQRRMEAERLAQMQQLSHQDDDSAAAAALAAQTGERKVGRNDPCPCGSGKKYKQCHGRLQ
Sequence of Sialic acid-binding Ig-like lectin 9 (Homo sapiens) (Q9Y336 whole entry): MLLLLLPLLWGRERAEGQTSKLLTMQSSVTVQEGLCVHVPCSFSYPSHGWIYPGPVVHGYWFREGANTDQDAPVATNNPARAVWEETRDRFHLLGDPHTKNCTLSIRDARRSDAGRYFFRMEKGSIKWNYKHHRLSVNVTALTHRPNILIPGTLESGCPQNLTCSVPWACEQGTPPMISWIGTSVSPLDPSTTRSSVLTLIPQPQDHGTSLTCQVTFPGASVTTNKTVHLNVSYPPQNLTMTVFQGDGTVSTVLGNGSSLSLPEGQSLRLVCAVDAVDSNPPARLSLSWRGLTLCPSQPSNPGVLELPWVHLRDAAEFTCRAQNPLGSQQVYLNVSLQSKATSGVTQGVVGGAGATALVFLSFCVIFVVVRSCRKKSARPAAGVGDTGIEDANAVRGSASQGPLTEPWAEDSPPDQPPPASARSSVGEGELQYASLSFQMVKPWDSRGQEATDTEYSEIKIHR

| SMILES | Percent Effect [1] | Percent Effect [2] | Percent Effect [3] | Percent Effect [4] | Percent Effect [5] | Percent Effect (Trypanosoma cruzi) | Percent Effect [6] | Percent Effect [7] | Percent Effect (Homo sapiens) | Percent Effect [8] | Percent Effect [9] | Percent Effect [10] | Percent Effect [11] |
| --- | --- | --- | --- | --- | --- | --- | --- | --- | --- | --- | --- | --- | --- |
| O=C1[C@H]2CN(Cc3cccs3)C[C@H]2CN1c1cncnc1 | -5.75% | 2.6% | -7.76% | 1.57% | 4.28% | -3.25% | -8.28% | 9.65% | 7.38% | -49.4% | 2.15% | 1.24% | 1.9% |
| Cc1noc(C)c1CN1CCOC2(CCCN(c3nccs3)C2)C1 (stereo not given) | -8.9% | 8% | 7.92% | 26.5% | 1.44% | -6.18% | -56.1% | 2.91% | 21.7% | -14.3% | -7.29% | -30% | -4.72% |
| Cc1cccc(C(=O)N2C[C@@H]3OCCN(C(C)C)[C@@H]3C2)n1 | -0.342% | 0% | 2.88% | 1.78% | 5.46% | 1.74% | -50% | 5.81% | -20.9% | -1.16% | -26% | 2.5% | 0.0349% |
| c1cncc(N2CCOCC3(CCCN(Cc4cccs4)C3)C2)c1 (stereo not given) | -5.18% | 13.5% | 2.95% | 5.95% | -1.9% | -0.293% | 2.23% | 10.3% | 4.59% | 14.1% | 8.65% | 15.4% | -1.37% |
| Cc1cnc(N2CCCC3(CCCN(C)C3)C2)nc1 (stereo not given) | -4.89% | 0% | -0.912% | 0.0306% | 4.33% | 3.37% | -6.79% | 8.82% | -22.4% | 7.25% | -2.08% | 8.64% | -5.6% |
